According to PubChem BioAssay:
Several values for one entry are separate records, joined by “and”; a condition that tells them apart may be missing. Equal values may be shown once.

Assays:
[1] = tested on: Human papillomavirus type 1a protein E7 (residues 44-93); assay: small molecules binding HPV E7 44-93 – biochemical, small-molecule microarray, residues 44-93, 635 nm fluorescence, primary screen (AID 1108); conditions: fluorescence 635 nm, higher = more signal;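 further: E7 fragment applied at 1 µg/mL in TBST for 1 h at 4 C; score combines spot fluorescence with its signal to noise ratio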
[2] = hepatitis C replication reporter changes, two-sided – Huh7 cells, luciferase reporter, HCV replication inhibitor project, primary screen (AID 1109); conditions: Huh7 HCV replicon luciferase reporter, 48 h; higher = more signal;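 further: huh7 hepatoma cells harbouring a luciferase neomycin HCV replicon reporter; luciferase luminescence as measure of HCV replicon replication; test concentration not given here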
[3] = molecular target: Left-right determination factor 2 (Homo sapiens) (UniProt O00292); assay: small molecules binding LEFTY2 protein – biochemical, small-molecule microarray, 635 nm fluorescence scan, primary screen (AID 1110); conditions: higher = more signal
Sequence of Left-right determination factor 2 (Homo sapiens) (O00292 whole entry, looked up): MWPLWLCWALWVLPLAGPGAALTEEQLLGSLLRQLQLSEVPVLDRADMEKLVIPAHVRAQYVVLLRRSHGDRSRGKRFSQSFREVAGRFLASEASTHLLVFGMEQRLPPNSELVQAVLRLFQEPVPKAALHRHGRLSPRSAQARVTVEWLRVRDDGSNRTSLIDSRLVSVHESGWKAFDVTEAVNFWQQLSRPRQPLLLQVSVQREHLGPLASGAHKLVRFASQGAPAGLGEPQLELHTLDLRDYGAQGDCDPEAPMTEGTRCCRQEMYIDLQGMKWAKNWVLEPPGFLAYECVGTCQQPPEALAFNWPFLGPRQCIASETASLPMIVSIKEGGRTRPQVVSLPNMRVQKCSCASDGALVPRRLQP

[4] = molecular target: Calmodulin-1 (Homo sapiens) (UniProt P0DP23); assay: small molecules binding calmodulin-1 with EGTA – biochemical, small-molecule microarray, Cy5-labelled CALM1, profiling panel (AID 1111); conditions: Cy5-CALM1 binding fluorescence, higher = more signal;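 further: labelled calmodulin applied in Tris saline Tween buffer holding calcium plus EGTA and DTT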
[5] = molecular target: Calmodulin-1 (Homo sapiens) (UniProt P0DP23); assay: small molecules binding Ca-loaded calmodulin-1 – biochemical, small-molecule microarray, Cy5-labelled CALM1, plus calcium, artefact control for SMM control-protein annotation, profiling panel (AID 1112); conditions: Cy5-CALM1 binding fluorescence, higher = more signal;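 further: score merges spot fluorescence with signal to noise from triplicate slides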
[6] = probe aWnt5a binding to arrayed compounds – biochemical, biotinylated probe, 635/667 nm fluorescence, primary screen (AID 1113); conditions: small-molecule microarray, higher = more signal;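 further: score merges 667 nm fluorescence intensity with signal-to-noise per printed feature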
[7] = probe aShh binding to arrayed compounds – biochemical, biotinylated probe, 635/667 nm fluorescence, primary screen (AID 1114); conditions: small-molecule microarray, higher = more signal;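 further: probe is biotin-labelled aShh protein from a stem cell growth factor screen; measures binding of labelled protein to compounds printed on the slide; score merges feature fluorescence at 667 nm with signal-to-noise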
[8] = probe aNog binding to arrayed compounds – biochemical, biotinylated probe, 635/667 nm fluorescence, primary screen (AID 1115); conditions: small-molecule microarray, higher = more signal;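 further: probe is biotinylated aNog protein used at 0.15 µg/mL for 1 h at 4 C; z-score combines 667 nm fluorescence of each spot with its signal to noise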
[9] = molecular target: Torsin-1A-interacting protein 1 (Homo sapiens) (UniProt Q5JTV8); assay: compound microarray binding of lysate hLAP1 – cell lysate, small-molecule microarray, COS7 lysate, 635/667 nm fluorescence, primary screen (AID 1116); conditions: 635 nm fluorescence, higher = more signal
Sequence of Torsin-1A-interacting protein 1 (Homo sapiens) (Q5JTV8 whole entry, looked up): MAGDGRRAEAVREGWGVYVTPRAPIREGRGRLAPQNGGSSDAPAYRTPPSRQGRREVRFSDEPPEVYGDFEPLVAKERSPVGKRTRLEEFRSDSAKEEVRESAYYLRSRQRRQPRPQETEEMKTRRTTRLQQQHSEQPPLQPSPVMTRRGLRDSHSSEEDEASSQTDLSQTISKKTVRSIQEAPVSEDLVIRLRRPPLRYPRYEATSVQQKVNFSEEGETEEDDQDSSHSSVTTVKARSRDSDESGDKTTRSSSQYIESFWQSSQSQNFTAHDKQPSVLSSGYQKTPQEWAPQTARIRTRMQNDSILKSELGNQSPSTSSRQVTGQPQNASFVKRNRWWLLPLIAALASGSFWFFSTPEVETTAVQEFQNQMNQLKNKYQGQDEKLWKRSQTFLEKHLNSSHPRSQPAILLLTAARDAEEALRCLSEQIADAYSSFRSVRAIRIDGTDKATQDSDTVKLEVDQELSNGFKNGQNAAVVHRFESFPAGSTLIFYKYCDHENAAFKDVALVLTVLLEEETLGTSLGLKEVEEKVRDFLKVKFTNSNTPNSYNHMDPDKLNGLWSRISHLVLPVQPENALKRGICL

[10] = molecular target: Alpha-bungarotoxin (Bungarus multicinctus) (UniProt P60615); assay: compounds binding labelled alpha-BTX control protein – biochemical, small-molecule microarray, Alexa647 label, 635/667 nm fluorescence, artefact control for SMM control protein annotation, profiling panel (AID 1117); conditions: alpha-BTX-A647 binding fluorescence, higher = more signal
Sequence of Alpha-bungarotoxin (Bungarus multicinctus) (P60615 whole entry, looked up): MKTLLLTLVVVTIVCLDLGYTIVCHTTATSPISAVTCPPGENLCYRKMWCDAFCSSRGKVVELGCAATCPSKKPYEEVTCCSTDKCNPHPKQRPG

SMILES | composite z-score [1] | z-score [2] | composite z-score [3] | composite z-score [4] | composite z-score [5] | composite z-score [6] | composite z-score [7] | composite z-score [8] | composite z-score [9] | composite z-score [10]
Cc1cc2c(nc1C)CCCN2CC(O)CN1CCCc2nc(-c3ccc(Br)cc3)ccc21 (stereo not given) | 1.32 and 1.19 | -1.3 and -2.09 | 0.917 and 0.75 | 0.645 and 1.01 | -0.0329 and 0.151 | 0.361 and 0.499 | 0.641 and 1.58 | 0.676 and 1.1 | 0.126 and 1.1 | 1.92 and 2.78
CC(C)C(=O)N[C@@H]1CCCN1C(=O)C=Cc1ccccc1 | 0.734 | -1.05 | 0.85 | 0.0331 | -1.12 | -0.0704 | -0.138 | 0.173 | 0.587 | 0.289
C[N+](C)(C)CCCCCCNC(=O)[C@@H]1C[C@@H]2C(=O)N[C@@H](CCCC[N+](C)(C)C)C(=O)N2[C@@H]1c1ccc(O)cc1 | -0.259 and 0.575 | -0.0888 and 0.51 | 0.515 and 0.0005 | -0.529 and -0.759 | 0.458 and -0.85 | -0.144 and -0.13 | -0.304 and -0.221 | -0.0281 and -0.295 | 2.61 and 0.23 | -0.137 and 0.0818
CCOC(=O)[C@@H]1CC=C2CC1C(=O)N1CCC[C@@H]1[C@H]2O[Si](C)(C)C(C)(C)C (stereo not given in full) | -1.02 and -0.733 | -0.558 and -1.14 | -0.355 and 0.279 | -1.9 and -1.57 | -0.312 and -1.91 | -0.0512 and -0.252 | 0.0611 and -0.2 | -0.0863 and -0.48 | -0.496 and -1.03 | -0.922 and -1.49
CC(CO)N1C(=O)[C@@H]2C3C(=O)OCCC=C[C@H]3OC23C=CCN(c2ccc(Cl)cc2)C(=O)[C@@H]13 (stereo not given in full) | -0.999 and 0.188 | -0.229 and -0.964 | -0.905 and -1.03 | 0.136 and 0.0733 | 1.09 and -0.66 | -0.0346 and -0.152 | -0.19 and -0.0035 | 0.0473 and 0.61 | -0.236 and 1.7 | 0.0882 and -0.198
C=CCN(CCCC)C(=O)C(c1cccs1)N(C(=O)/C=C\C(=O)O)c1ccc(CCO)cc1 (stereo not given) | -0.541 and -0.68 | -1.03 and 0.741 | -2.24 and -2.46 | -0.324 and -0.724 | 0.423 and 0.395 | -0.13 and -0.262 | -0.0904 and -0.276 | -0.0621 and -0.0827 | 1.13 and -0.803 | 0.749 and -2.47
COC(=O)C1=C(C)N(Cc2ccccc2)[C@]23O[C@](C(=O)OC)(C(=O)N2[C@@H]1c1ccccc1)[C@H]1C(=O)N(C)C(=O)[C@H]13 | 0.866 and 0.534 | -1.01 and 0.238 | 1.15 and 0.687 | 0.949 and -0.202 | 0.29 and -0.107 | -0.16 and -0.0165 | -0.237 and 0.165 | -0.108 and -0.0008 | 0.384 and 0.73 | 0.0312 and -0.0037
COC(=O)[C@H](C)NC(=O)CCC1CC(OC(=O)NCCc2ccc(F)cc2)CC2(CCCC(COC(=O)NCCCN3CCCC3=O)O2)O1 (stereo not given in full) | 1.39 | -2.21 | 1.21 | 0.95 | -0.387 | -0.172 | 0.0278 | 0.33 | 1.05 | 1.14
O=C1[C@H]2[C@H]3[C@H](O)[C@H](O)CC(=NOCc4ccccc4)[C@H]3CC[C@H]2C(=O)N1Cc1ccccc1 | -0.424 | -0.44 | 0.552 | -0.0595 | -0.477 | -0.222 | -0.0772 | -0.182 | 0.197 | -0.0806
CCCCN1CC=CC23O[C@@H]4C=CCCOC(=O)C4[C@H]2C(=O)N(C(C)CO)[C@@H]3C1=O (stereo not given in full) | 0.228 and -0.107 | -0.797 and -0.144 | -0.321 and 0.0741 | -0.495 and 0.257 | -0.396 and 0.473 | -0.0403 and -0.154 | 0.171 and 0.0637 | 0.179 and 0.0775 | -0.19 and 0.191 | -0.44 and -0.137
C=CCN(C(=O)C(c1cccs1)N(C(=O)/C=C\C(=O)O)c1c(Cl)cccc1CO)c1ccc(OC)cc1 (stereo not given) | -0.523 and -0.539 | -0.16 and -0.604 | -2.96 and -1.51 | -0.0794 and -0.107 | 1.06 and 0.804 | -0.285 and -0.096 | -0.0011 and 0.173 | 0.709 and -0.0216 | 1.81 and -0.188 | -1.73 and -0.053
C[C@@H]1CN2[C@@H](CC[C@@H](C)[C@@H]2c2ccc(Br)cc2)C(=O)O1 | -0.561 and -0.15 | -0.67 and 1.5 | 0.57 and 0.0106 | -0.235 and -0.676 | -0.535 and 0.1 | -0.148 and -0.206 | -0.59 and -0.428 | 0.0014 and -0.287 | -0.0307 and -0.0763 | -0.209 and 0.0857
COC(=O)[C@@]1(Cc2ccccc2)[C@H]2c3cc(C(=O)N(C)C)n(Cc4ccc(C)c(F)c4F)c3C[C@H]2CN1C(=O)c1ccccc1 | 1.41 and 1.38 | -3.76 and -2.08 | -0.301 and 0.288 | 1.46 and 2.22 | 0.818 and 1.11 | 0.208 and 0.822 | 1.91 and -0.279 | 0.782 and 0.365 | 2.24 and 0.536 | 0.226 and 1.1
CCOC(=O)NN=C1C[C@@H](O)[C@@H](O)[C@@H]2[C@@H]3C(=O)N(Cc4ccc5c(c4)OCO5)C(=O)[C@@H]3CC[C@@H]12 | 0.431 | -0.398 | -0.0145 | 0.257 | -0.727 | -0.006 | -0.0011 | -0.252 | 0.629 | 0.619
CC(C)CCN1CCc2nc(-c3ccccc3)c3c(c2C1)CO[C@@H](C)C3 | 1.35 | -0.952 | 0.457 | -0.083 | -0.399 | -0.0944 | -0.138 | -0.036 | 0.565 | 0.416
C=CC[C@@H](O)c1ccc(O)c(F)c1 | -0.612 and -0.685 | -0.947 and 0.848 | -2.46 and -1.47 | -0.75 and -1.41 | 0.0576 and -0.0804 | -0.0399 and -0.278 | -0.332 and -0.124 | -0.116 and -0.62 | -0.635 and -0.47 | -1.9 and -2.33
C=CCN(CCCC)C(=O)C1N(CCCCCCO)C(=O)C2C(C(=O)O)C3C=CC21O3 (stereo not given) | -0.498 and -0.27 | 0.227 and -0.883 | -3.06 and -3.09 | -0.494 and -0.605 | 0.169 and 0.392 | -0.184 and -0.226 | 0.0048 and -0.138 | -0.349 and -0.318 | -0.423 and 0.349 | -1.1 and -1.81
C[C@@H]1CC[C@H]2C(=O)O[C@H](CN=[N+]=[N-])CN2[C@H]1c1ccc(Br)cc1 | -0.322 and -0.172 | -0.0944 and 0.335 | 0.0584 and 0.213 | -0.425 and -0.201 | -0.306 and -0.544 | -0.124 | -0.174 and -0.0769 | 0.0078 and -0.196 | -0.21 and 0.116 | 0.089 and 0.397
C=CCN(C(=O)C(c1cccs1)N(CCOCCO)C(=O)/C=C\C(=O)O)C(C)(C)C (stereo not given) | -1.34 and -0.3 | 0.399 and -0.274 | -2.67 and -2.46 | -1.36 and -0.361 | -0.183 and 0.48 | -0.154 and -0.239 | -0.174 and 0.151 | -0.0689 and 0.106 | 0.17 and -0.417 | -2.22 and -0.34
Cc1ccc(S(=O)(=O)N[C@H]2COC(=O)[C@@H](Cc3ccccc3)NC(=O)[C@@H](C)COC(=O)CC=C[C@@H]2C)cc1 | -1.28 and 0.123 | 1.41 and -1.89 | 0.839 and 0.546 | -0.233 and -0.354 | -0.372 and -0.879 | -0.1 and -0.0912 | 0.0494 and -0.138 | -0.122 and -0.038 | 0.15 and -0.0849 | 0.423 and -0.1
C=CCN(C(=O)C1N(C(C)(C)CO)C(=O)C2C(C(=O)O)C3C=CC21O3)C(C)(C)C (stereo not given) | -0.898 and 0.0796 | -0.276 and -0.577 | -3.78 and -1.84 | -0.742 and -0.353 | 0.271 and 0.369 | -0.286 and -0.148 | -0.138 | -0.183 and -0.0144 | -1.69 and 3.03 | -2.08 and 1.04
C=CCN(C(=O)C(c1cccs1)N(C(=O)/C=C\C(=O)O)C(C)(C)CO)C(C)(C)C (stereo not given) | -0.453 and -0.0211 | -0.0094 and 0.0766 | -2.3 and -1.73 | -0.243 and -0.782 | -0.403 and 0.164 | -0.124 and -0.197 | -0.0553 and -0.0769 | 0.945 and 0.25 | 0.78 and -0.351 | 0.489 and 0.895
C=C[C@H](C)[C@H](O)c1ccc(O)c2ccccc12 | -0.523 and -0.557 | -1.28 and -0.876 | -0.796 and -0.399 | -1.09 and -1.04 | -0.75 and -1.04 | -0.244 and -0.12 | -0.0769 and -0.138 | -0.37 and -0.46 | 0.159 and -0.0387 | 0.594 and -0.204
